# High-throughput results: PubChem BioAssay, Center for Chemical Genomics, University of Michigan
# Dicer processing = human Dicer pre-microRNA cleavage inhibition. Q9UPY3. z-score at 25 µM. cat-ELCCA pre-miR-21 Dicer processing, chemiluminescence; stronger effect = higher value. 6% of 47,000 active; in the data active = z-score above about 3, passing the limit was not always enough;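 note: plate controls were vehicle for no effect and no enzyme for full effect; higher signal means more uncleaved substrate so more Dicer inhibition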
# Target sequence (Q9UPY3 whole entry, looked up): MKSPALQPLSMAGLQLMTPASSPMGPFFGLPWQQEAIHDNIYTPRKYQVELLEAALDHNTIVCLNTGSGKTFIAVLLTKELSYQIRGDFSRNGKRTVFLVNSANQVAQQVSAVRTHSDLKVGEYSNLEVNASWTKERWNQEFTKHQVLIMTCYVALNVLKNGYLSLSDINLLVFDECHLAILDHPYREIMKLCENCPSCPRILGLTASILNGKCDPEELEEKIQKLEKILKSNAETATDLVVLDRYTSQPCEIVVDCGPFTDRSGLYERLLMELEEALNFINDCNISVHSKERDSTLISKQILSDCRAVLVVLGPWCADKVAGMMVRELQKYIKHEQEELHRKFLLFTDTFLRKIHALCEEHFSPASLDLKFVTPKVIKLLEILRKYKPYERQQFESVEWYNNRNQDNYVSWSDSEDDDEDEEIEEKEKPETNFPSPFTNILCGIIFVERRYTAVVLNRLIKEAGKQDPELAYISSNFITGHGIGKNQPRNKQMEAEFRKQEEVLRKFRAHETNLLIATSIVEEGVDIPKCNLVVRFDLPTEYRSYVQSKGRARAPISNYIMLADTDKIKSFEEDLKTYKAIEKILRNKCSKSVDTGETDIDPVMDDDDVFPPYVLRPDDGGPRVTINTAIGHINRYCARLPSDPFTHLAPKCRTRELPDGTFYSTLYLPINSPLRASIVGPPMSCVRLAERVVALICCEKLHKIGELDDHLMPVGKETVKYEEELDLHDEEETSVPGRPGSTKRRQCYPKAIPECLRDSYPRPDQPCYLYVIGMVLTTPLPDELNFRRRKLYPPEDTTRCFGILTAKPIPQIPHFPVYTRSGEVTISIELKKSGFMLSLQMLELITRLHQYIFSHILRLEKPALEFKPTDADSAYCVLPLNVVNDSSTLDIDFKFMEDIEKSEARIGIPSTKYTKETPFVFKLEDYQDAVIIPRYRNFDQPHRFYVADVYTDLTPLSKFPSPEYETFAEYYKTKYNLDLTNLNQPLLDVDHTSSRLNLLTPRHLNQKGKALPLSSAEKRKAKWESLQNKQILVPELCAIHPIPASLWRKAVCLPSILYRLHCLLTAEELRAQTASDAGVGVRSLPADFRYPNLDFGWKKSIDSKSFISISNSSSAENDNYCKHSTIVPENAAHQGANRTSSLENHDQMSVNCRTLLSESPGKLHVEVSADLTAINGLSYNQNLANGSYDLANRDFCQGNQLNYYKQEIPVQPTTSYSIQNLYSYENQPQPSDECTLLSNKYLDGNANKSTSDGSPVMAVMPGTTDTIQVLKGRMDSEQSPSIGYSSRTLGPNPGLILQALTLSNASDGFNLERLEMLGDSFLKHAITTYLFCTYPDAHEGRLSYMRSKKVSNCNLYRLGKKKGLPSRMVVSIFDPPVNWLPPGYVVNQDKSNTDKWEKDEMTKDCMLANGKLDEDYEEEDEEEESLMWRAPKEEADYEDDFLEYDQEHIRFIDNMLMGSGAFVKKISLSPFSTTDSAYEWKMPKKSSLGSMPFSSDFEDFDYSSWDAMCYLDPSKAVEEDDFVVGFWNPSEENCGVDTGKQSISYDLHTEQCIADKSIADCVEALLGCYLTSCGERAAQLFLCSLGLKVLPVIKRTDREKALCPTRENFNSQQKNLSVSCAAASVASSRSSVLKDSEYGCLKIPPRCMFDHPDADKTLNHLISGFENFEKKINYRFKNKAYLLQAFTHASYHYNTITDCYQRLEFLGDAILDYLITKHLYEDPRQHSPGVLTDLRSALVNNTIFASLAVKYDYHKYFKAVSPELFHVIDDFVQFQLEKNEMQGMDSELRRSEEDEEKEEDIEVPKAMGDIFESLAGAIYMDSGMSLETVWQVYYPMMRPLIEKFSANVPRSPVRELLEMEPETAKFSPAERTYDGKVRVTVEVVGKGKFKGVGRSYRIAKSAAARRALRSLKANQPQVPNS
# * hit, by the source's call. The entries come from a sample that favours hits as a whole.
SMILES,Dicer processing
CCOCCNS(=O)(=O)c1cccc2c(N)cccc12,-2.68
CCOC(=O)c1sc(N2C(=O)C(=O)/C(=C(/O)c3ccccc3)C2c2cccc(Cl)c2)nc1C (centres undefined),-0.32
Cc1nn(-c2ccccc2)c2c1C(c1ccc(Cl)cc1)C(C#N)=C(N)O2 (centres undefined),-1.15
O=C1CCCC2=C1C(c1ccncc1)n1nc(-c3cccc(Cl)c3)nc1N2 (centres undefined),-0.3
O=C(NCc1ccco1)c1nn2c(c1Cl)NC(c1ccc(F)cc1)CC2C(F)(F)F (centres undefined),4.88*
COC(=O)c1sc(N2C(=O)C(O)=C(C(=O)c3cccs3)C2c2ccc(C(C)C)cc2)nc1C (centres undefined),2.37
COc1ccc(C2Nc3ccc4ccccc4c3C3=C2C(=O)CCC3)cc1OC (centres undefined),4.55*
Cn1c(=O)c(I)c(O)c2ccccc21,5.27*
CCOC(=O)C(NC(=O)c1cccnc1SC)C(=O)OCC,-0.44
Cn1c(=O)c(-c2ccccc2)c(O)c2ccccc21,-0.8
COC1(OC)C2(Cl)C(Cl)=C(Cl)C1(Cl)[C@H]1[C@@H]2[C@@H](O)C=C[C@H]1O,-1.55
CCN(CC)CC#Cc1cccc(C)c1,5.02*
COc1ccc2nc(C3C(=O)c4ccccc4C3=O)ccc2c1,0.25
Cc1ccc(C)c(-c2csc(N)n2)c1,3.56*
Cc1nc(S(=O)(=O)Nc2ccc(-c3cn4c(n3)SCC4)cc2)cn1C,-0.29
CC(C)c1ccc(Nc2nnns2)cc1,6.83*
O=C(C1=C(O)C(=O)N(CCN2CCOCC2)C1c1ccncc1)c1cccs1 (centres undefined),-2.27
O=C(O)c1cccc([N+](=O)[O-])c1C(=O)Nc1ccc(Cl)c(Cl)c1,1.52
O=C1c2ccccc2C(=O)C1C(C[N+](=O)[O-])c1c(Cl)cccc1Cl (centres undefined),-0.15
COC(=O)c1ccsc1NC(=O)CN1CCN(S(=O)(=O)c2ccc(Cl)cc2)CC1,3.05*
COc1ccc(OC)c(C2C(C(=O)OCCOc3ccccc3)=C(C)NC3=C2C(=O)CC(C)(C)C3)c1 (centres undefined),0.9
Cc1onc(-c2c(Cl)cccc2Cl)c1C(=O)N=S1CCC2(C1)OCCO2 (centres undefined),-0.81
CCn1c(C(C)O)nc2ccccc21 (centres undefined),-0.44
COC(=O)c1ccc(C2Oc3c(OC)cccc3C3CC(c4ccccc4O)=NN32)cc1 (centres undefined),1.4
COc1ccc2ccccc2c1C1OC(=O)C2(CCCCC2)C(=O)C1(C)C (centres undefined),-0.31
SMILES,Dicer processing
CC(C)c1nnc(N2C(=O)c3oc4ccccc4c(=O)c3C2c2cccnc2)s1 (centres undefined),-0.41
O=[N+]([O-])c1ccc(Oc2ccc(Cl)cc2)cc1C(F)(F)F,-0.38
O=C1CC(c2ccccc2)CC2=C1C(c1ccsc1)Nc1ccccc1N2 (centres undefined),2.39
NS(=O)(=O)c1ccc(NC(=O)CCCC(=O)O)cc1,1.34
O=C(CCSc1c(Cl)cccc1Cl)c1ccc(Cl)s1,-0.5
COc1ccc(N=C2SCC(C(C)(C)C)=NN2C)cc1,-1.07
CC1CCN(C(=O)CCCC(=O)O)CC1,0.92
COC(=O)c1ccc2nc(C)c(C)nc2c1,2.43
COCCCN1C(=O)C(=O)/C(=C(\O)c2ccc(F)cc2)C12C(=O)N(C)c1ccccc12 (centres undefined),2.27
CCOC(=O)c1ccc2nc(C(F)(F)F)nc(NCCCN3CCCC3=O)c2c1,-0.34
CC(C)(C)NC(=O)c1nn2c(c1Cl)NC(c1ccccc1)CC2C(F)(F)F (centres undefined),-1.85
Cn1c(=O)oc2cc(S(=O)(=O)Nc3ccc(C(=O)O)cc3)ccc21,1.97
O=c1oc(-c2cccnc2Oc2ccccc2)nc2cccc(F)c12,0.77
COc1ccc2[nH]c(=O)c(-c3noc(-c4ccncc4)n3)cc2c1,0.53
C=CCOc1ccc(C2c3c(oc4ccc(C)cc4c3=O)C(=O)N2CCCN(C)C)cc1OCC (centres undefined),1.07
CC1=CC(C)(C)Nc2ccc(OC(=O)Cc3cccc4ccccc34)cc21,1.48
Cc1ccnc(NC(c2ccc(N(C)C)cc2)c2ccc3ccc(C)nc3c2O)c1 (centres undefined),1.03
O=S(=O)(Nc1cccnc1Oc1ccc(Cl)cc1)c1ccc(Cl)cc1,-0.24
O=C1C(=O)N(CCCN2CCOCC2)C(c2ccc(Cl)cc2)/C1=C(\O)c1ccc(F)cc1 (centres undefined),-0.47
CC1=C(C(=O)Nc2ccc(C)cn2)C(c2ccc(Br)cc2)C2=C(CC(C)(C)CC2=O)N1 (centres undefined),0.5
Cc1cc(C(=O)N/N=C/N(C)C)nn1-c1c(Cl)cc(Cl)cc1Cl,0.95
C=C1SC(Nc2ccccc2OC)=NC1(C)C,-1.28
CCCCn1c(NCc2ccco2)nc2ccccc21,0.34
CCOC(=O)C(C)c1nc2ccccc2[nH]c1=O (centres undefined),2.99
C=C(NC(=O)C(=C)NC(=O)c1csc(C2=N[C@H]3c4csc(n4)[C@H]4NC(=O)c5csc(n5)[C@H]([C@@](C)(O)[C@@H](C)O)NC(=O)[C@H]5CSC(=N5)/C(=C\C)NC(=O)[C@H]([C@@H](C)O)NC(=O)c5csc(n5)[C@]3(CC2)NC(=O)[C@H](C)NC(=O)C(=C)NC(=O)[C@H](C)NC(=O)[C@H](C(C)CC)N[C@@H]2C=Cc3c([C@H](C)O)cc(nc3[C@H]2O)C(=O)O[C@@H]4C)n1)C(N)=O (some centres undefined),1.7
SMILES,Dicer processing
CN(C)CCCN1C(=O)C(=O)/C(=C(\O)c2ccccc2)C12C(=O)N(C)c1ccccc12 (centres undefined),1.8
O=C1c2cccc3cc([N+](=O)[O-])cc(c23)C(=O)N1CCO,-0.12
CC1=N/C(=C/c2ccc(C)c(C)c2)C(=O)O1,-0.91
CCCN1C(=O)C2(/C(=C(/O)c3ccc(C)cc3)C(=O)C(=O)N2CCCOC)c2ccccc21 (centres undefined),1.22
CC(=O)Oc1ccc(C2C(C(=O)OCC(C)C)=C(C)NC3=C2C(=O)CC(c2cccs2)C3)cc1 (centres undefined),0.7
COCCN1C(=O)c2oc3ccccc3c(=O)c2C1c1ccc(O)cc1 (centres undefined),-0.66
O=c1sn(-c2ccc([N+](=O)[O-])cc2Cl)c(=O)n1CC1CC1,-0.95
Cc1cc2n(n1)C(c1ccc(C(=O)O)cc1)Nc1c(C)cccc1-2 (centres undefined),2.41
COC(=O)c1cc(/C=C2\CSc3ccc(Cl)cc3C2=O)cn1C,16.4
S=c1[nH]nc(Cc2n[nH]c(=S)n2-c2ccccc2)n1-c1ccccc1,3.32*
O=C1ON=C(c2ccccc2)C1C=C1CCCC1 (centres undefined),4.2*
CCCCCCCC/C=C\CCCCCCCC(=O)NCCc1ccc(O)c(O)c1,1.09
Nc1ccc2nc(-c3ccccc3)oc2c1,4*
CCOC(=O)CCC(=O)Nc1sc2c(c1C(=O)OCC)CCCC2,1.54
COc1ccc(C)cc1NC(c1cccnc1)c1ccc2cccnc2c1O (centres undefined),2.26
Nc1nc(-c2ccccc2O)cs1,4.46*
CCOC(=O)c1cc(CC)sc1NC(=S)Nc1ccccc1C(F)(F)F,-0.97
CN(C)c1ccc(C2Nc3ccc(C(=O)c4ccccc4)cc3NC3=C2C(=O)CCC3)cc1 (centres undefined),5.01*
O=C(Nc1ccc(F)cc1)c1sc2ccccc2c1Cl,-0.53
CCOC(=O)c1cc(OCCOC)c(OCCOC)cc1NS(=O)(=O)c1cn(C)cn1,0.89
Cc1ccc(O)c(C2Nc3c(C)cccc3-c3cc(C)nn32)c1 (centres undefined),5.72*
O=C(CN1c2cccc3cccc(c23)S1(=O)=O)Nc1cccc(Br)c1,-1.44
CCOC(=O)c1c(C)n(-c2ccccc2)c2c1cc(O)c1ccccc12,-1.86
CC(Oc1ccc(Cl)cc1Cl)C(=O)Oc1ccc(Cl)cc1Cl (centres undefined),8.25
Cc1ccccc1OCCSc1nc2ccccc2n1CCO,0.39
Cc1cc2n(n1)C(/C=C\c1ccccc1)Nc1c(C)cccc1-2 (centres undefined),6.04*
CCOc1cc(C2C(C(=O)OCCOC)=C(C)NC3=C2C(=O)CC(c2cccs2)C3)ccc1O (centres undefined),3.32*
